Jurkat NFkB inh: inhibitors of induced NF-kB luciferase reporter, primary screen, TCR NF-kB activation inhibitor project, cell-based, luminescence, uHTS. Jurkat, PMA/ionomycin-induced NF-kB luciferase reporter. 330,000 compounds, 0.53% hits. inhibition, % at 4 µM; in the data active = inhibition above about 50%
Gli-Sufu block: Gli-Sufu pathway antagonists, primary screen, luciferase luminescence, Sufu-KO-LIGHT cells, uHTS | Sufu-KO-LIGHT fibroblasts, Gli luciferase reporter luminescence | inhibition, % at 5 µM | 340,000 compounds, 0.74% hits | AID 588413, 2011;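 active = inhibition above about 55%, limit read from the data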;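 also: 0% = DMSO-treated cells and 100% = wells with medium but no cells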
697 NFkB inh: inhibitors of PMA/ionomycin-induced NF-kB reporter, 697 cells, primary screen, B-cell NF-kB inhibitor project, cell-based, luminescence, uHTS | 330,000 compounds, 0.33% hits | 697 B-cell NF-kB luciferase reporter, 16 h | inhibition, % at 4 µM; in the data active = inhibition above about 35%
Mdm2-MdmX inh: inhibitors of human Mdm2-MdmX association, primary screen, cell-based, luminescence, split luciferase, SaOS-2, uHTS; Protein Mdm4 (Homo sapiens) + E3 ubiquitin-protein ligase Mdm2 (Homo sapiens), …; SaOS-2 split-luciferase Mdm2/MdmX complementation; inhibition, % at 8 µM; 330,000 compounds, 3% hits;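 active = inhibition of at least 50% at 8 µM in the primary screen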
Target sequence (O15151 whole entry, looked up): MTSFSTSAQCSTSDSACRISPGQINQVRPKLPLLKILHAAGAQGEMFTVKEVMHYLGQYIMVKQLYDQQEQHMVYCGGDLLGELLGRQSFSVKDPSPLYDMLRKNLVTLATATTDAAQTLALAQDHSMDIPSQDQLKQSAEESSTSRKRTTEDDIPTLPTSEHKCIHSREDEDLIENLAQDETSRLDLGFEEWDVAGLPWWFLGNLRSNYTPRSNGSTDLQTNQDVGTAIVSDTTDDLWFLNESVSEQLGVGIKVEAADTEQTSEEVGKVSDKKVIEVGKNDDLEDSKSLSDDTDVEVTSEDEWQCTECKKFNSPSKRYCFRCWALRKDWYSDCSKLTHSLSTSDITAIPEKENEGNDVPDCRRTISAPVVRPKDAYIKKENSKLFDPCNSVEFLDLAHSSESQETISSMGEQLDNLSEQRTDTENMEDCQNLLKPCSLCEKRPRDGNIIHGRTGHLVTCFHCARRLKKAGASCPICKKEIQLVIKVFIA
Target sequence (Q00987 whole entry, looked up): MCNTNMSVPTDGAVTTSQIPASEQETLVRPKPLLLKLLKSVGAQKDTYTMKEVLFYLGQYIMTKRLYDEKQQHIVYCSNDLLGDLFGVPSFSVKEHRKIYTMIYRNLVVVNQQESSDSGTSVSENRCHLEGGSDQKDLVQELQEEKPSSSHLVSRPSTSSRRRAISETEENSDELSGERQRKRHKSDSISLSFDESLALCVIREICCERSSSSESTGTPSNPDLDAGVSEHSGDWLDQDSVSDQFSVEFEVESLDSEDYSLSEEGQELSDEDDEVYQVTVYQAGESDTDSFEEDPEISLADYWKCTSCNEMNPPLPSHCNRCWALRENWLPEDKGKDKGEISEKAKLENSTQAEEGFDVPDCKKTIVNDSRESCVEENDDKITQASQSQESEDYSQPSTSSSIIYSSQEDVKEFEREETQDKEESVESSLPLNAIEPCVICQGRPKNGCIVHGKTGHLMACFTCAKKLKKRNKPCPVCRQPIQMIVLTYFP
Beta cell apopt: inhibitors of cytokine-induced beta cell apoptosis, primary screen, luminescence | protection from apoptosis, % (concentration not given with the values) | INS-1E cytokine-induced death, ATP luminescence, 48 h; percent of positive-control rescue, neutral wells zero | 300,000 compounds, 0.8% hits | AID 435005, 2010;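 active = Every replicate reaches about 75%, or at least half do and their mean reaches it too, limit read from the data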;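 also: 0% = cytokine-treated negative control wells and 100% = positive control rescue; higher means more ATP so stronger rescue from cytokine killing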
Mdm2-MdmX conf: Mdm2-MdmX complex disruptors, retested hits, confirmation, luminescence, single concentration. Mdm2-MdmX binding, luminescent assay. shares compounds with Mdm2-MdmX inh. inhibition, % at 8 µM. 10,000 compounds, 55% hits; in the data active = inhibition above about 40%
Full FLuc ctr: full-length luciferase signal inhibition, confirmation, counter-screen for Mdm2/MdmX interaction inhibitor project, cell-based, single concentration, SaOS-2. SaOS-2 full-length luciferase counterscreen, luminescence. inhibition, % at 8 µM. shares compounds with Mdm2-MdmX inh. AID 504607, 2011. 6,200 compounds, 77% hits;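 active = mean inhibition at 8 µM reaching about 37%, which flags the compound as non-specific, limit read from the data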;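 also: p53-null SaOS-2 cells with luciferase driven by a doxycycline-inducible promoter; compound on cells about two nights before reading with doxycycline added after day one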
* hit, by the source's call; . = not tested or not shown. Rows were chosen to be rich in hits. Some 4% of all compounds tested hit in one or more screens of this group.

SMILES	Jurkat NFkB inh	Gli-Sufu block	697 NFkB inh	Mdm2-MdmX inh	Beta cell apopt	Mdm2-MdmX conf	Full FLuc ctr
COc1ccc(OCC(=O)Nc2ccc(C)cc2)cc1	-9.0	7.6	22.8	-1.9	6.5	.	.
CCC(=O)Nc1nnc(SCC(=O)NC2CCCC2)s1	4.0	4.3	6.4	27.4	-0.6	.	.
COc1cc(C2NCC(c3ccc(Cl)cc3Cl)c3c2[nH]c2ccccc32)cc(OC)c1OC (centres undefined)	7.8	8.1	-3.6	61.1*	10.8	9.6	.
CC(c1ccccc1)n1c(-c2cccs2)nc2c(c(=O)c3ccccc3n2C)c1=O (centres undefined)	8.0	4.7	14.6	26.4	-5.2	.	.
CCOc1ccc2[nH]c(C(=O)N/N=C/c3ccc(OC)cc3)cc2c1	47.1	7.9	-9.0	53.2*	34.3	56.0*	95.7*
CC1(C)Cc2c(c(N3CCOCC3)nc3snc(N)c23)CO1	18.3	2.4	14.3	82.9*	67.0	30.9	.
Cc1cccn2c(=O)c(C=NCc3ccco3)c(Nc3ccc(SC(F)F)cc3)nc12	-4.6	15.2	17.0	55.7*	24.8	5.2	.
COc1cccc(/C=C2\SC(=S)N(CCCC(=O)N3CCCCC3CCO)C2=O)c1 (centres undefined)	8.1	10.2	21.0	77.8*	-38.4	61.5*	21.2
CCCn1c(=O)c(C(=O)NNS(=O)(=O)c2ccc(C)cc2)c(O)c2ccccc21	-11.2	-3.6	-8.0	50.9*	4.4	30.2	84.6*
O=C(N/N=C/c1ccc([N+](=O)[O-])o1)c1cc(-c2cccc(Br)c2)nc2ccccc12	1.1	9.4	4.4	50.4*	1.9	35.7	.
COc1ccc(C(=O)c2cn(-c3cccc(Br)c3)nc2C(C)=O)cc1	8.2	3.2	26.6	22.0	4.7	.	.
COc1ccccc1-n1cnc2cc(C(=O)N3CCOCC3)ccc21	-6.5	-21.8	-35.1	-12.3	-6.4	.	.
Oc1cccc(C2c3[nH]c4ccccc4c3CCN2Cc2ccc3c(c2)CCO3)c1 (centres undefined)	17.6	17.4	5.5	57.8*	0.2	43.2*	52.9*
CC#CCN(Cc1ccco1)C(=O)c1ccc(OC2CCN(Cc3ccccn3)CC2)cc1	-4.1	0.3	-22.9	10.5	0.2	.	.
COc1ccccc1N1CCN(Cc2ccc(O)c3ncccc23)CC1	31.0	76.4*	-2.8	76.7*	139.5*	67.2*	21.1
O=C(COC(=O)C1CC1)Nc1ccc(Cl)cc1Cl	7.7	-5.9	4.5	-13.0	-3.2	.	.
COc1cc2oc(=O)cc(-c3cccc(-c4cccc(C)c4)c3)c2c(OC)c1OC	.	-2.5	5.1	62.1*	.	18.4	.
Cc1[nH]nc2c1-c1nc3ccccc3nc1C(C)(C)C2	-15.3	17.9	-12.6	50.4*	-8.2	26.6	.
CC(C)NC(=O)c1cc(-c2ccc(Br)cc2)on1	-106.7	-75.3	-118.2	-203.3	0.9	.	.
Cc1ccc(C(C(=O)NCc2ccco2)N(C(=O)CNC(=O)c2cccs2)c2c(C)cc(C)cc2C)cc1 (centres undefined)	10.5	1.3	16.5	87.0*	-5.9	52.9*	43.2*
CCSc1nnc(NC(=O)CSc2nc(CC)nc3c2c(=O)n(C)c(=O)n3C)s1	-3.2	5.0	0.5	22.2	-2.9	.	.
CC1(C(=O)NCC2CCCO2)Oc2cccnc2NC1=O (centres undefined)	10.5	-22.0	4.4	22.0	-1.1	.	.
O=C(Cc1ccc(Br)cc1)NCc1ccccc1	35.4	6.8	-70.0	64.0*	21.6	51.8*	57.1*
CCc1cccc(NS(=O)(=O)c2c(C)nc3sc(CC)nn3c2=O)c1	-0.4	10.3	-9.5	53.0*	-8.4	2.5	.
Cn1nccc1C(=O)N1CCN(C23CC4CC(CC(C4)C2)C3)CC1	-4.5	10.0	-5.0	14.7	-1.4	.	.
SMILES	Jurkat NFkB inh	Gli-Sufu block	697 NFkB inh	Mdm2-MdmX inh	Beta cell apopt	Mdm2-MdmX conf	Full FLuc ctr
S=C(Nc1ccc(Cc2ccncc2)cc1)Nc1cccc(Cl)c1	14.8	-1.2	23.8	4.9	-5.5	.	.
Cc1cccc(C(O)(C(=O)NNc2ccc3ccccc3n2)c2cccc(C)c2)c1	11.1	-3.2	-14.0	53.2*	2.2	31.1	.
COCCCC1CCN(C(=O)c2cc(COc3cc(C)ccc3C)on2)CC1	-110.8	-58.1	-126.1	-142.3	-0.6	.	.
Cc1ccc(-n2c(COc3c(C)cccc3C)nnc2SCC(=O)Nc2nccs2)cc1	7.8	7.6	8.7	-27.0	-2.7	.	.
CN(C)CCCNc1nc2sc3c(c2c(=O)n1CCc1ccccc1)CCCCC3	0.1	11.5	7.4	69.7*	-23.6	28.9	.
Cc1ccccc1OCc1n(CC(=O)OC2CC(C)CCC2C(C)C)c2ccccc2[n+]1C (centres undefined)	15.1	50.1	-38.8	65.4*	114.4*	99.3*	59.7*
Cc1cccc(N/C(N)=N/c2nc(C(F)(F)F)cc(C(F)(F)F)n2)c1	5.0	5.9	10.7	-22.6	-4.3	.	.
CCn1c(CC(=O)Nc2ccc(C)c(Cl)c2)nnc1SCC(=O)Nc1nc(C)cs1	-10.3	1.8	-18.0	62.8*	-5.2	-1.9	.
CC(C)CCNC(=O)C(c1ccc(O)cc1)N(Cc1ccco1)C(=O)CCC(=O)Nc1nccs1 (centres undefined)	20.1	15.3	11.8	4.3	-2.9	.	.
Cc1ccc(C(=O)Nc2nc(-c3ccccn3)cs2)cc1S(=O)(=O)N1CCOCC1	35.6	37.2	-57.9	88.6*	90.0*	81.3*	23.2
Clc1cccc(Cl)c1Cn1cnc2c(N3CCCCCC3)ncnc21	-8.2	-1.8	-247.0	78.5*	19.9	24.4	.
COc1ccc(-c2csc(NC(=S)NC(=O)c3ccc4ccccc4c3)n2)cc1OC	-1.9	-10.2	4.9	78.0*	15.4	10.6	.
N/C(=N\OC(=O)c1ccc(=O)n(Cc2ccc(Cl)cc2)c1)c1ccccn1	-9.2	-3.8	-12.4	66.6*	0.3	34.2	.
Cc1ccc(C)c(N2CCN(CCCNC(=O)Cn3cccc3C(=O)c3ccccc3C)CC2)c1	15.1	27.4	-11.6	90.2*	9.8	65.7*	42.6*
O=C(Nc1ccccc1)Nc1ccc(Br)c(Cl)c1	-51.1	11.5	-53.4	86.8*	58.7	43.9*	48.2*
COc1ccc(-c2cc(-c3cccs3)c(C#N)c(SCC(=O)NCc3ccccc3)n2)cc1	47.2	10.8	-27.7	61.5*	18.7	12.1	.
